{"source": "paper PMC10726135", "about": "“HNF4α isoforms regulate the circadian balance between carbohydrate and lipid metabolism in the liver”", "note": "Over roughly 18,000 sequences, “log2 normalized intensity” has its median near 0.36; the highest 2% begin near 7.3. The sample as a whole holds a higher share of the highest values than the screen did."}
{"target": "T1, HNF4alpha8 (COS-7 nuclear extract) (Homo sapiens, UniProt P41235-5 1-452)", "T1 sequence": "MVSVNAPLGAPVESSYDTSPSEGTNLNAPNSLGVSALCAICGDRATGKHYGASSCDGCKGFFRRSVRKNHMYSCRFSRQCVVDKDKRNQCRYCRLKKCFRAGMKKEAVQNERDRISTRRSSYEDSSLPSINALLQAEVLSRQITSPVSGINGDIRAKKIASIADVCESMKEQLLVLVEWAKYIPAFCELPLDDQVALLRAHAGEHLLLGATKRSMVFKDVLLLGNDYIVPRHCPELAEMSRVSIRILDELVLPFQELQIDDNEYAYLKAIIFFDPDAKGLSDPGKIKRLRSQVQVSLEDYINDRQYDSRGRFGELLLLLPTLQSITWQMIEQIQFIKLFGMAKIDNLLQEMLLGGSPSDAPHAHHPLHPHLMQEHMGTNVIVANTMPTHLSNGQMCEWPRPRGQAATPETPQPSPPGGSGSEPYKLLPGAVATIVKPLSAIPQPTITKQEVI", "assay": "protein-binding microarray; COS-7 nuclear extract on double-stranded Agilent 4x180k PBM; binding buffer, salt, pH and temperature not given in the material; high values mean tight binding", "conditions": "chain copies: 2; label: 3' end of strand 1 on the slide; dsDNA, one strand shown", "outline": "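A human HNF4α isoform was expressed in COS-7 cells by transient CaPO4 transfection, and nuclear extracts were prepared. These were applied to a custom Agilent SurePrint G3 4x180k array carrying ~44,000 test sequences in quadruplicate as double-stranded ~60-nt oligonucleotides, and an Agilent G2565CA scanner imaged bound HNF4α at 2-µm resolution. The background-corrected, normalized gProcessedSignal from Agilent software was used as the binding signal.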", "units": {"binding signal": "log2 normalized intensity"}}
{"sequence": "GCCAAAGGTCAGAGTTGAACCCTTGGGGCTGCCTAGGGAGATTAGAGTATCGGTCGA", "binding signal": 4.38}
{"sequence": "ATGACCTTTGAGCAATAGGAAATGGGAGGGGCCTAGGGAGATTAGAGTATCGGTCGA", "binding signal": 3.35}
{"sequence": "TGTGCTGCCCCCGATAGCACTATTAGTCTTGCCTAGGGAGATTAGAGTATCGGTCGA", "binding signal": 3.06}
{"sequence": "GCAGTTTAGAGAAAGGGTCAAAGGTTAAGCGCCTAGGGAGATTAGAGTATCGGTCGA", "binding signal": 9.04}
{"sequence": "CCTGTCCAAAGGTCATCTGTCACTCTAGATGCCTAGGGAGATTAGAGTATCGGTCGA", "binding signal": 6.02}
{"sequence": "CATGGACTTTGAACCAAGATATGCTAACATGCCTAGGGAGATTAGAGTATCGGTCGA", "binding signal": 5.27}
{"sequence": "TGCCTTATCTGGTTCAAAGGTCATTTCTGCGCCTAGGGAGATTAGAGTATCGGTCGA", "binding signal": 7.61}
{"sequence": "TCATTGCCTCTGGGCTTTGATGGACATTGCGCCTAGGGAGATTAGAGTATCGGTCGA", "binding signal": 3.92}
{"sequence": "AGAGCAAGGGTCAAGGGTCATTTGTTTTTAGCCTAGGGAGATTAGAGTATCGGTCGA", "binding signal": 6.31}
{"sequence": "CTCTCCCTCCTCTCTGAGCAGTCAAACTGGGCCTAGGGAGATTAGAGTATCGGTCGA", "binding signal": 1.89}
{"sequence": "TGCACTTTGACCGCTCATTTGATCCTCACAGCCTAGGGAGATTAGAGTATCGGTCGA", "binding signal": 4.61}
{"sequence": "TTCTTTTTTTTTTTTTTTTTTTTTTGAGATGCCTAGGGAGATTAGAGTATCGGTCGA", "binding signal": 3.08}
{"sequence": "TTGCCTAACTGCTGCATGTCATGACCTTCAGCCTAGGGAGATTAGAGTATCGGTCGA", "binding signal": 3.69}
{"sequence": "GAATCAATGCCTGATTCCAAAGTCCACTTTGCCTAGGGAGATTAGAGTATCGGTCGA", "binding signal": 7.71}
{"sequence": "AACCTAGCCCCCTTTCCCTTATCTTTGTTAGCCTAGGGAGATTAGAGTATCGGTCGA", "binding signal": 2.54}
{"sequence": "GCTTACAACTCTAAGGGGGAAAGTCCACGTGCCTAGGGAGATTAGAGTATCGGTCGA", "binding signal": 4.61}
{"sequence": "AGGAGGCACTGATAAGCGTATTTCAACCTTGCCTAGGGAGATTAGAGTATCGGTCGA", "binding signal": 0.651}
{"sequence": "ACAAGGAGTCTCCACTATGACCTGTGCTTTGCCTAGGGAGATTAGAGTATCGGTCGA", "binding signal": 2.18}
{"sequence": "CAAATAAACCTTTGACCAATTGACCCTATCGCCTAGGGAGATTAGAGTATCGGTCGA", "binding signal": 4.69}
{"sequence": "ATCTGACCTTTGGTTAACTTCTTAACTTGGGCCTAGGGAGATTAGAGTATCGGTCGA", "binding signal": 3.5}
{"sequence": "CTTCCAGTCCACAGTCCAGTGACTATCTGCGCCTAGGGAGATTAGAGTATCGGTCGA", "binding signal": 1.02}
{"sequence": "ACTCATTTCACATTGGTGCCCTTTGCCTTTGCCTAGGGAGATTAGAGTATCGGTCGA", "binding signal": 4.99}
{"sequence": "AGTTTGGTTTAAAGTTCAAGTCATAACTGGGCCTAGGGAGATTAGAGTATCGGTCGA", "binding signal": 2.53}
{"sequence": "TATACCTGTACACTTACAAGTGTACAAAGGGCCTAGGGAGATTAGAGTATCGGTCGA", "binding signal": 2.96}
{"sequence": "GTGAGGGAGGAGACTTTGACCTCTGCTAGGGCCTAGGGAGATTAGAGTATCGGTCGA", "binding signal": 6.12}
{"sequence": "GAGTCTGTTGTCTAACATTTTTGACCTTCAGCCTAGGGAGATTAGAGTATCGGTCGA", "binding signal": 4.68}
{"sequence": "TGTCTACCCTTTTGCCCTTTGAGCTTCTGTGCCTAGGGAGATTAGAGTATCGGTCGA", "binding signal": 5.93}
{"sequence": "GCACTGATAAGCGTATTTCAACCTTTGATCGCCTAGGGAGATTAGAGTATCGGTCGA", "binding signal": 8.45}
{"sequence": "CCTTTGCCCTCCAAACTGAGAGATTTTTTCGCCTAGGGAGATTAGAGTATCGGTCGA", "binding signal": 1.05}
{"sequence": "AAACCTCCCCCAAACCAAAGAGAAATGGTGGCCTAGGGAGATTAGAGTATCGGTCGA", "binding signal": 3.41}
{"sequence": "TTACTCATGTGGTCCTAAGACTAACCTTTGGCCTAGGGAGATTAGAGTATCGGTCGA", "binding signal": 4.06}
{"sequence": "GTTAGAACAAAGTCCAAATTCCTAACTATGGCCTAGGGAGATTAGAGTATCGGTCGA", "binding signal": 4.38}
{"sequence": "TTTACTTATCATAAGTCAGCCTGGCTGAAGGCCTAGGGAGATTAGAGTATCGGTCGA", "binding signal": 1.53}
{"sequence": "ATAGTTCAGCCATCAGGTAACATATTGTCCGCCTAGGGAGATTAGAGTATCGGTCGA", "binding signal": 1.18}
{"sequence": "GGGTCAGTTTATCTAAGATTCCCCCTACCCGCCTAGGGAGATTAGAGTATCGGTCGA", "binding signal": 4}
{"sequence": "GGGACTAGCCTTATCTCAGATGAGACTTTGGCCTAGGGAGATTAGAGTATCGGTCGA", "binding signal": 2.03}
{"sequence": "CTTGGCTGTGTCCCTTGACCAAAGGTCACTGCCTAGGGAGATTAGAGTATCGGTCGA", "binding signal": 7.67}
{"sequence": "GAAACATCCACATGTGGGTCCAAAGAACATGCCTAGGGAGATTAGAGTATCGGTCGA", "binding signal": 3.82}
{"sequence": "GGATTATGGAGATGGAGATGGCCTGGAGGTGCCTAGGGAGATTAGAGTATCGGTCGA", "binding signal": 0.909}
{"sequence": "CAGTTTGGACTTTGATCCTGATGACTGCAGGCCTAGGGAGATTAGAGTATCGGTCGA", "binding signal": 8.17}
{"sequence": "CTGACCTCTTTTGGATTTTTCCATATCTGTGCCTAGGGAGATTAGAGTATCGGTCGA", "binding signal": 1.57}
{"sequence": "GTTCTCTGGGCTTTTTGATCTTGTCACATTGCCTAGGGAGATTAGAGTATCGGTCGA", "binding signal": 1.99}
{"sequence": "GGGCTGAGGATGAGGACTTTGGTCTTATTAGCCTAGGGAGATTAGAGTATCGGTCGA", "binding signal": 4.45}
{"sequence": "AGGCCGGTTGGCCAGGTTCCTCCACCGTCAGCCTAGGGAGATTAGAGTATCGGTCGA", "binding signal": -0.785}
{"sequence": "GGGTCATGGAGCTGGAGGGCAAAGGTCAGAGCCTAGGGAGATTAGAGTATCGGTCGA", "binding signal": 8.54}
{"sequence": "GTTGCCTGTGAGTCAGGTACCTGCTTCTGCGCCTAGGGAGATTAGAGTATCGGTCGA", "binding signal": 0.609}
{"sequence": "ACACAGTACTTTGTACATGGGAATAGACATGCCTAGGGAGATTAGAGTATCGGTCGA", "binding signal": 0.975}
{"sequence": "CTAGTGTACAGGTGACCTTTGGAATGAACCGCCTAGGGAGATTAGAGTATCGGTCGA", "binding signal": 7.75}
{"sequence": "TGGGGTCTCGCTGCTTCGGCCTTTGACCTCGCCTAGGGAGATTAGAGTATCGGTCGA", "binding signal": 8.46}
